Results reported in PubChem BioAssay (EPA / NIEHS).
The source made the active and inactive calls. Rule for the calls: active = hit-call score of the fitted dose curve at least 0.9, where 1 is the maximum; inactive = score below 0.9.

Read-out: Forkhead box O1 (FOXO1), FOXO1 (gene 2308)
Experiment: LTEA_HepaRG_FOXO1: Life Technologies and Expression Analysis (LTEA) Assay for Forkhead box O1 (FOXO1) using HepaRG (AID 2283456)
Conditions: mRNA level, 48 h; actives raise or lower the signal
Protocol: LTEA_HepaRG is a cell based, multiplexed-readout assay that uses HepaRG, a human liver cell line, with measurements taken at 48 hours after chemical dosing on a 96-well plate.LTEA_HepaRG_FOXO1 is one of 102 assay component(s) measured in the LTEA HepaRG cell culture assay. It is a marker of Cell proliferation, survival, death.Data from the assay component LTEA_HepaRG_FOXO1 was analyzed into 1 endpoint. This assay endpoint, LTEA_HepaRG_FOXO1, was analyzed with bidirectional fitting relative to DMSO as the negative control and baseline of activity. Using a type of inducible reporter, measures of mRNA induction for gain or loss-of-signal activity can be used to understand regulation of transcription factor activity. To generalize the intended target to other relatable targets, this assay endpoint is annotated to the dna binding intended target family, where the subfamily is forkhead box protein.
A total of 1060 chemcials from the ToxCast library were tested in eight-point concentration-response experiments. Cell culture and cytotoxicity assays were conducted at Thermo Fisher Scientific's Custom Services facility (Madison, WI). A single lot of human HepaRG cells (Thermo Fisher Scientific, Frederick, MD) was used for the cell culture experiments. 96-well format collagen type I coated plates of human HepaRG cells were prepared using established methods. Briefly, cryopreserved HepaRG cells were thawed, plated at a density of approximately 100,000 cells/well in HepaRG Thaw, Plate, and General Purpose media (HPRG770, Thermo Fisher Scientific), and incubated for 48 hours. 0.5% DMSO was selected as vehicle control to balance the requisite need of DMSO in HepaRG cultures to maintain differentiation (for example, baseline metabolism, proportions of hepatocytes vs. cholangiocytes), while enabling further hepatic receptor pathway activation (for example, PXR and CAR) in response to chemical exposure. 48 hours after plating, the culture medium was replaced with HepaRG Serum-Free Incudtion Media. Cells were exposed to each test chemical in duplicate and maintained in CO2 incubators for another 48 hours. Chemical plates were thawed to room temperature and 200x concentrations of treatment groups were prepared. 8-point conentration-reponse curves were made with the highest exposure at 100 uM, followed by half-log dilutions, all in 0.5% DMSO. Each test plate contained variouse controls, induction positive controls (1mM phenobarbital), cytotoxicity positive controls ([…] aflatoxin B1), vehicle controls (0.5% DMSO), and total lysis controls (0.5% DMSO). Cell morphology images were taken using an Essen IncuCyte FLR automated microscope, with six 96-well plates imaged in about 24 minutes. Images were captured and exported and JPEG files. Spent culture media was transfered to black-well plates for the LDH assay, and remaining media was sorted at -80 C for later use. Cells were treated with RLT buffer and frozen until shipped for gene expression analysis. Total RNA was isolated from the cell suspension in 75 uL of Buffer RLT (Qiagen, Germantown, MD 20874) by Quintiles/Expression Analysis (Durham, NC) using a custom isolation procedure. Total RNA from each plate well was transferred to a preamplification plate. Fluidigm's 96.96 Dynamic ArrayTM (Fluidigm, Amsterdam, the Netherlands) technology was used for gene expression analyses by quantitative reverse transcription polymerase chain reaction (qRT-PCR, performed by Quintiles/Expression Analysis, Durham, NC)89. Standard TaqManTM Assays (Applied Biosystems/ThermoFisher Scientific, Foster City, CA) were used to assess the expression of 93 genes selected based on their selectivity and sensitivity to important hepatic receptors known to be modulated by environmental chemicals; importance in human hepatocyte functionality; and hepatotoxicity. […]

| Structure (SMILES) | outcome | AC50 |
| --- | --- | --- |
| CCn1nc(Cc2ccccc2)cc1C1CCN(C[C@H]2C[C@H](N(C)[C@@H](C(=O)O)C(C)C)C[C@@H]2c2cccc(F)c2)CC1 | inactive | – |
| CC(C)=CCC/C(C)=C/CO | inactive | – |
| CC(=O)OC[C@H]1O[C@@](COC(C)=O)(O[C@H]2O[C@H](COC(C)=O)[C@@H](OC(C)=O)[C@H](OC(C)=O)[C@H]2OC(C)=O)[C@@H](OC(C)=O)[C@@H]1OC(C)=O | inactive | – |
| C1N2CN3CN1CN(C2)C3 | inactive | – |
| CCOC(=O)CC(CC(=O)OCC)(OC(C)=O)C(=O)OCC | inactive | – |
| CC[C@H]1OC(=O)[C@H](C)[C@@H](O[C@H]2C[C@@](C)(OC)[C@@H](O)[C@H](C)O2)[C@H](C)[C@@H](O[C@@H]2O[C@H](C)C[C@H](N(C)C)[C@H]2O)[C@](C)(O)C[C@@H](C)C(=O)[C@H](C)[C@@H](O)[C@]1(C)O | inactive | – |
| COCCOc1cc2cc(C(=O)NC3CCN(C(C)C)CC3)n(CC(=O)Nc3ccc(Cl)cn3)c2cn1 | inactive | – |
| CCCCC(CC)COC(=O)CCCCCCCCC(=O)OCC(CC)CCCC (stereo not given) | inactive | – |
| C1=CCCC=CCCC=CCC1 | inactive | – |
| CNS(=O)(=O)c1cc(C(=O)N2CCC(CCN3C4CCC3CC(n3c(C)nc5ccccc53)C4)(c3cccc(F)c3)CC2)c(Cl)cc1F (stereo not given) | inactive | – |
| CC(O)CN(CCN(CC(C)O)CC(C)O)CC(C)O (stereo not given) | inactive | – |
| Clc1nc(Cl)c(Cl)c(Cl)c1Cl | inactive | – |
| COc1cccc(-c2ccc(/C=C\CN3CCCCCC3)cc2Cl)c1 | – | 70.8 µM (active) |
| CCN(C(=O)c1cc(C)cc(OC[C@H](C)Nc2ccncc2)c1)C(C)C | inactive | – |
| CCNc1ccccc1 | inactive | – |
| COc1ccc(/C=C/S(=O)(=O)NC(=O)c2ccc(C)cc2Cl)cc1 | inactive | – |
| C[C@](N)(Cc1ccc(O)c(O)c1)C(=O)O | inactive | – |
| CCOC(=O)COc1ccc2c(c1)CC(NCC(O)c1cccc(Cl)c1)CC2 (stereo not given) | inactive | – |
| CCCCCCCCCCCCc1ccccc1 | inactive | – |
| CNCc1ccc(NC(=O)c2c[nH]c3c2C(=O)CCC3)cc1 | inactive | – |

| Structure (SMILES) | outcome | AC50 |
| --- | --- | --- |
| CC[C@H](C)C(=O)O[C@H]1C[C@@H](C)C=C2C=C[C@H](C)[C@H](CC[C@@H]3C[C@@H](O)CC(=O)O3)[C@H]21 | inactive | – |
| Cn1c(=O)cc(Oc2ccc(F)cc2F)c2cnc(NCC(C)(C)O)nc21 | inactive | – |
| CCOCCO | inactive | – |
| Cn1c(=O)c2c(ncn2C)n(C)c1=O | inactive | – |
| CC1(C)C(=O)N(Br)C(=O)N1Br | inactive | – |
| O=P(OC(CCl)CCl)(OC(CCl)CCl)OC(CCl)CCl | inactive | – |
| CCCCCCCCCCCCCCCO | inactive | – |
| CC(C)c1cccc(C(C)C)c1N1C(=O)c2ccc(O)cc2C1=O | – | 83.9 µM (active) |
| COCCOCCOCCOC | inactive | – |
| CCC(C)(C)C(=O)O[C@H]1C[C@@H](C)C=C2C=C[C@H](C)[C@H](CC[C@@H]3C[C@@H](O)CC(=O)O3)[C@H]21 | inactive | – |
| Nc1ccc(Nc2ccccc2)cc1 | inactive | – |
| Oc1ccc2c(c1)-c1ccccc1C2 | inactive | – |
| On1ccccc1=S | inactive | – |
| CCOC(=O)c1ccc(C2CCC(NC[C@H](O)COc3ccc(O)c(NS(C)(=O)=O)c3)CC2)cc1 (stereo not given in full) | inactive | – |
| Nc1cccc(N)c1 | inactive | – |
| Cc1c(-c2cccnc2)c2ccccc2n1CCCCC(=O)O | inactive | – |
| Cc1ccc(S(=O)(=O)O)cc1C | inactive | – |
| CC(C)CCO | inactive | – |
| CCCCCCc1ccc(O)cc1O | inactive | – |
| O=C1CCC(N2C(=O)c3ccccc3C2=O)C(=O)N1 (stereo not given) | inactive | – |
